Data reported in the antibiotic and cytotoxicity screens of Wong et al. (2023).
In all, about 39,000 compounds went through this assay and about 1,500 (3.8%) were called active. Many of the other results were omitted from the sample, so actives are more common in it than they were.

Tested on: HSkMC (human skeletal muscle cells)
Assay: cytotoxicity call (relative viability < 0.9)
Details: 10 µM

SMILES	cytotoxicity call
C[C@@H]1CCCCO[C@@H](CN(C)C(=O)Nc2ccccc2)[C@H](C)CN([C@H](C)CO)C(=O)c2cc(NC(=O)Cc3ccccc3)ccc2O1	inactive
C[C@H](CO)N1C[C@H](C)[C@H](CN(C)CC2CCCCC2)Oc2ccc(NC(=O)Nc3ccc(F)cc3)cc2C1=O	inactive
C[C@H]1CN([C@@H](C)CO)C(=O)c2cc(NS(=O)(=O)c3ccccc3)ccc2O[C@H]1CN(C)CC1CC1	inactive
COc1ccccc1CNC(=O)C[C@H]1C[C@@H]2c3cc(NC(=O)NC4CCCC4)ccc3O[C@@H]2[C@@H](CO)O1	inactive
C=CCC[C@H](Cc1ccc(F)cc1)C(=O)OC[C@H]1CCCN1C(=O)[C@H](CC=C)CC(=O)N(CCO)Cc1ccccc1	inactive
C[C@@H]1CN([C@@H](C)CO)C(=O)c2cc(NC(=O)Nc3cccc4ccccc34)ccc2O[C@@H](C)CCCCO[C@@H]1CN(C)CC1CCCCC1	active
COc1ccccc1C(=O)Nc1ccc2c(c1)C(=O)N(C)[C@@H]1CC[C@@H](CC(=O)NCc3ccc(Cl)c(Cl)c3)O[C@H]1CO2	active
Cc1noc(C)c1S(=O)(=O)Nc1ccc2c(c1)C(=O)N([C@H](C)CO)C[C@H](C)[C@@H](CN(C)C(=O)NC(C)C)O2	inactive
C[C@H](CO)N1C[C@H](C)[C@H](CN(C)Cc2ccc(-c3ccccc3)cc2)Oc2ccc(NC(=O)c3ccncc3)cc2CC1=O	inactive
Cc1noc(C)c1S(=O)(=O)N(C)C[C@H]1Oc2ccc(NC(=O)C3CC3)cc2CC(=O)N([C@H](C)CO)C[C@H]1C	inactive
C[C@H]1CCCCO[C@H](CN(C)Cc2ccncc2)[C@@H](C)CN([C@@H](C)CO)C(=O)c2cc(NC(=O)CCC(F)(F)F)ccc2O1	inactive
COCCNC(=O)C[C@@H]1CC[C@H]2[C@@H](COc3ccc(NS(=O)(=O)c4ccc(Cl)cc4)cc3C(=O)N2C)O1	inactive
C[C@@H]1CN([C@H](C)CO)C(=O)Cc2cc(NC(=O)C3CC3)ccc2O[C@@H]1CN(C)C(=O)Nc1ccc2c(c1)OCO2	inactive
Cc1noc(C)c1S(=O)(=O)N(C)C[C@@H]1Oc2ccc(NC(=O)Cc3cn(C)c4ccccc34)cc2CC(=O)N([C@@H](C)CO)C[C@H]1C	inactive
Cc1noc(C)c1NC(=O)N(C)C[C@H]1Oc2ccc(NC(=O)NC(C)C)cc2C(=O)N([C@H](C)CO)C[C@@H]1C	inactive
O=C(C[C@@H]1C[C@@H]2c3cc(NS(=O)(=O)c4ccc(F)cc4)ccc3O[C@@H]2[C@@H](CO)O1)NC1CCCC1	inactive
C[C@H](CO)N1C[C@H](C)[C@@H](CN(C)S(=O)(=O)c2ccc(F)cc2)Oc2c(NC(=O)Nc3ccc(C(F)(F)F)cc3)cccc2C1=O	inactive
COc1ccc(S(=O)(=O)Nc2ccc3c(c2)C(=O)N([C@@H](C)CO)C[C@@H](C)[C@@H](CN(C)Cc2ccc(Cl)c(Cl)c2)OCCCC[C@@H](C)O3)cc1	active
NCc1ccc(S(N)(=O)=O)cc1	inactive
C[C@@H]1CCCCO[C@@H](CN(C)C(=O)Nc2ccc(C(F)(F)F)cc2)[C@H](C)CN([C@H](C)CO)C(=O)c2cc(NS(=O)(=O)c3ccc(Cl)cc3)ccc2O1	active
C[C@H](CO)N1C[C@H](C)[C@H](CN(C)Cc2ccccc2)OCCCC[C@H](C)Oc2ccc(NC(=O)Nc3ccc(F)cc3)cc2C1=O	inactive
COCC#Cc1ccc2c(c1)O[C@@H](CN(C)C(=O)COC)[C@H](C)CN([C@@H](C)CO)S2(=O)=O	inactive
COc1ccc(Oc2cc(NCCC(F)(F)F)c3ncc(-c4ccc(C(=O)NC5CC5)c(C)c4)n3n2)c(F)c1F	active

SMILES	cytotoxicity call
C[C@@H]1CN([C@H](C)CO)C(=O)Cc2cc(NC(=O)Cc3ccccc3)ccc2O[C@H]1CN(C)Cc1ccc(C(F)(F)F)cc1	inactive
C[C@H](CO)N1C[C@H](C)[C@@H](CN(C)S(=O)(=O)c2cccs2)Oc2c(NC(=O)c3cnccn3)cccc2C1=O	inactive
C[C@H](CO)N1C[C@H](C)[C@@H](CN(C)Cc2ccc(Oc3ccccc3)cc2)Oc2ccc(NC(=O)Nc3ccc(F)cc3)cc2CC1=O	inactive
COc1cccc(NC(=O)N(C)C[C@H]2Oc3ncc(C#Cc4cccnc4)cc3C(=O)N([C@@H](C)CO)C[C@@H]2C)c1	inactive
O=C(/C=C/c1ccc(O)c(O)c1)O[C@H]1[C@H](O)C[C@](OC(=O)/C=C/c2ccc(O)c(O)c2)(C(=O)O)C[C@H]1O	inactive
Nc1nc(Cl)nc2c1ncn2[C@H]1C[C@@H](O)[C@@H](CO)O1	inactive
C[C@@H]1CN([C@@H](C)CO)C(=O)c2cc(NC(=O)Nc3ccc4c(c3)OCO4)ccc2O[C@H]1CN(C)C(=O)Nc1ccc(C(F)(F)F)cc1	inactive
CCn1nc(C)c([C@@H](C)N)c1C	inactive
COc1ccc(NC(=O)Nc2ccc3c(c2)C(=O)N([C@@H](C)CO)C[C@H](C)[C@H](CN(C)Cc2ccc(C(F)(F)F)cc2)OCCCC[C@H](C)O3)cc1	inactive
CC(C)NC(=O)N(C)C[C@@H]1OCCCC[C@@H](C)Oc2ccc(NC(=O)Nc3ccc(C(F)(F)F)cc3)cc2C(=O)N([C@@H](C)CO)C[C@@H]1C	inactive
COc1ccc(C2=NS(=O)(=O)N(C)C(C(=O)N3CCC(C(N)=O)CC3)=C2)cc1	inactive
CC(C)C[C@H]1NC(=O)N(C)C1=O	inactive
C[C@H](CO)N1C[C@H](C)[C@@H](CN(C)Cc2ccc(C(F)(F)F)cc2)Oc2ccc(NS(=O)(=O)c3ccc(Cl)cc3)cc2CC1=O	inactive
CC1=C(CCC(=O)O)c2cc3[nH]c(cc4nc(cc5[nH]c(cc1n2)c(C)c5C(C)O)C(C)=C4C(C)O)c(C)c3CCC(=O)O (centres undefined)	inactive
C[C@H]1CN([C@@H](C)CO)C(=O)c2cc(Br)cnc2O[C@H]1CN(C)S(=O)(=O)c1cccs1	inactive
COc1ccc(S(=O)(=O)Nc2ccc3c(c2)C(=O)N([C@H](C)CO)C[C@H](C)[C@H](CN(C)C(=O)c2ccccc2)OCCCC[C@@H](C)O3)cc1	inactive
CC(C)=CCC1=C(O)C(=O)c2ccccc2C1=O	inactive
C[C@@H]1CN([C@@H](C)CO)C(=O)Cc2cc(NC(=O)Nc3ccc(F)cc3)ccc2O[C@@H]1CN(C)Cc1ccc(Cl)c(Cl)c1	active
C[C@H]1CN([C@@H](C)CO)C(=O)c2ccccc2-c2ccccc2CO[C@@H]1CN(C)Cc1ccccc1C(F)(F)F	active
O=C(NCC[C@@H]1CC[C@H](NS(=O)(=O)c2cccc(F)c2)[C@H](CO)O1)C1CC1	inactive
C[C@@H]1CCCCO[C@H](CN(C)S(=O)(=O)c2ccc(Cl)cc2)[C@H](C)CN([C@H](C)CO)C(=O)c2cc(NS(=O)(=O)c3ccccc3)ccc2O1	inactive
COCC#Cc1ccc2c(c1)O[C@H](CN(C)S(=O)(=O)c1cccc(F)c1)[C@@H](C)CN([C@@H](C)CO)S2(=O)=O	inactive
C[C@@H]1CCCCO[C@@H](CN(C)CC2CCCCC2)[C@@H](C)CN([C@H](C)CO)C(=O)c2cc(NC(=O)Nc3ccccc3)ccc2O1	inactive

SMILES	cytotoxicity call
COc1ccc(S(=O)(=O)Nc2ccc3c(c2)C(=O)N([C@@H](C)CO)C[C@H](C)[C@@H](CN(C)S(=O)(=O)c2cccs2)O3)cc1	inactive
C[C@@H]1CCCCO[C@H](CN(C)C(=O)Nc2cccc3ccccc23)[C@@H](C)CN([C@@H](C)CO)C(=O)c2cc(NC(=O)c3ccncc3)ccc2O1	active
C[C@H]1CCCCO[C@H](CN(C)C(=O)Cc2ccccc2)[C@@H](C)CN([C@@H](C)CO)C(=O)c2cc(NS(=O)(=O)c3ccc(Cl)cc3)ccc2O1	active
C[C@H]1CCCCO[C@H](CN(C)C(=O)Nc2cccc3ccccc23)[C@@H](C)CN([C@@H](C)CO)C(=O)c2cc(NS(=O)(=O)c3ccc(F)cc3)ccc2O1	active
COc1ccc2c3c([nH]c2c1)[C@H](CO)N(C[C@]13CCN(CC1)Cc1ccc(cc1)F)C(=O)Nc1ccc(cc1)F	inactive
O=C(C[C@H]1C[C@@H]2c3cc(NS(=O)(=O)c4ccc(F)cc4)ccc3O[C@@H]2[C@H](CO)O1)NCc1cccnc1	inactive
C[C@@H]1CN([C@H](C)CO)C(=O)Cc2cc(NS(=O)(=O)c3ccccc3)ccc2O[C@@H]1CN(C)Cc1ccc(-c2ccccc2)cc1	inactive
C[C@@H]1CN([C@@H](C)CO)C(=O)Cc2cc(NC(=O)C3CCCCC3)ccc2O[C@H]1CN(C)Cc1ccc(Oc2ccccc2)cc1	inactive
COc1cccc(C#Cc2ccc([C@@H]3[C@H]4CN(S(=O)(=O)c5ccccc5C)CC(=O)N4[C@H]3CO)cc2)c1	inactive
C[C@@H]1CN([C@H](C)CO)C(=O)c2cccc(NC(=O)C3CCOCC3)c2O[C@@H]1CN(C)Cc1ccc2c(c1)OCO2	inactive
COc1cccc(S(=O)(=O)N(C)C[C@@H]2Oc3ncc(C#CC(C)C)cc3C(=O)N([C@@H](C)CO)C[C@@H]2C)c1	inactive
COc1ccc(NC(=O)Nc2cccc3c2O[C@@H](CN(C)C(=O)Nc2ccc(C(F)(F)F)cc2)[C@H](C)CN([C@H](C)CO)C3=O)cc1	inactive
Cc1ccc(S(=O)(=O)N(C)C[C@@H]2OCCCC[C@@H](C)Oc3ccc(NC(=O)CCC(F)(F)F)cc3C(=O)N([C@@H](C)CO)C[C@H]2C)cc1	inactive
C[C@H](CO)N1C[C@H](C)[C@@H](CN(C)C(=O)Nc2ccc3c(c2)OCO3)Oc2ccc(NC(=O)c3ccncc3)cc2CC1=O	inactive
C[C@@H]1CN([C@@H](C)CO)C(=O)c2cc(NS(=O)(=O)c3cn(C)cn3)ccc2O[C@H]1CN(C)C(=O)Nc1ccc2c(c1)OCO2	inactive
CC(=O)Oc1cc2c(c(C)c1OC(C)=O)CC=C1[C@@]2(C)CC[C@@]2(C)[C@H]3C[C@](C)(C(=O)O)CC[C@]3(C)CC[C@]12C	active
Cc1ccc(S(=O)(=O)Nc2ccc3c(c2)C(=O)N([C@@H](C)CO)C[C@@H](C)[C@@H](CN(C)C(=O)c2ccccc2)OCCCC[C@H](C)O3)cc1	inactive
C[C@@H]1CCCCO[C@H](CN(C)Cc2ccc(C(F)(F)F)cc2)[C@H](C)CN([C@H](C)CO)C(=O)c2cc(NS(=O)(=O)c3ccc(Cl)cc3)ccc2O1	inactive
C[C@@H]1CN([C@H](C)CO)C(=O)c2cccc(NS(=O)(=O)c3ccccc3)c2O[C@@H]1CN(C)Cc1ccc(Cl)c(Cl)c1	inactive
C[C@H](CO)N1C[C@H](C)[C@H](CN(C)S(=O)(=O)c2ccc(F)cc2)Oc2cc(C#Cc3ccncc3)ccc2S1(=O)=O	inactive
C[C@H]1CN([C@@H](C)CO)C(=O)c2cc(NC(=O)Nc3ccccc3)ccc2O[C@@H]1CN(C)Cc1ccc(C(F)(F)F)cc1	inactive
O=C(C[C@@H]1CC[C@H]2[C@@H](COC[C@@H](O)CN2C(=O)c2ccc3c(c2)OCO3)O1)NCCN1CCCCC1	inactive
C[C@H]1CN([C@@H](C)CO)C(=O)Cc2cc(NC(=O)Nc3ccc(F)cc3)ccc2O[C@H]1CN(C)CC1CCCCC1	active
